Sampled rows, rich in hits. Any-hit rate of the full collection: about 2.9%.
FID counter – displaces DNA intercalator in HCV helicase counter-screen. AID 1845. DNA fluorescent intercalator displacement, fluorescence. 0.17% of 290,000 active. inhibition, % at 7.9 µM; in the data active = inhibition above about 37%;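 note: 0% = vehicle and 100% = reference compound; higher means more ethidium bromide displaced from hairpin DNA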
MEKK2wt PB1 HTS – raises or lowers MEK5 binding to wildtype human MEKK2 PB1 domain | binding response (% of control), % at 10 µM | Q9Y2U5 | bead flow cytometry, Alexa488-MEK5 binding to MEKK2 WT; actives lie on both sides | 1.1% of 290,000 active; in the data active = binding response below about 67% or above about 130%; inconclusive = no clear call, values can overlap the other calls; inactive = in between
MEKK3 PB1 HTS – raises or lowers MEK5 binding to the human MEKK3 PB1 domain | bead-based flow cytometry, Alexa488-MEK5 binding to MEKK3; actives lie on both sides; 0 = blocked by unlabeled MEK5, 100 = vehicle | Q99759 | 1.4% of 290,000 active | binding response (% of control), % at 10 µM;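 active = binding response more than 3 SD above or below the average of its plate-row segment, actives on both sides; inconclusive = wells at one plate position flagged as instrument error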;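 note: Alexa488 bead fluorescence after subtracting the streptavidin-only scavenger bead signal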
dFosB act – enhances mouse delta FosB homodimer DNA binding | purified delta FosB, TAMRA-CDK5 oligo fluorescence polarization; percent of positive-control signal above neutral wells | activation, % at 25 µM | 0.99% of 340,000 active;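 active = mean activation above about 17%, with every replicate also reaching it, limit read from the data, passing the limit was not always enough; inconclusive = only one of the two conditions met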
Target sequence (P13346 whole entry, looked up): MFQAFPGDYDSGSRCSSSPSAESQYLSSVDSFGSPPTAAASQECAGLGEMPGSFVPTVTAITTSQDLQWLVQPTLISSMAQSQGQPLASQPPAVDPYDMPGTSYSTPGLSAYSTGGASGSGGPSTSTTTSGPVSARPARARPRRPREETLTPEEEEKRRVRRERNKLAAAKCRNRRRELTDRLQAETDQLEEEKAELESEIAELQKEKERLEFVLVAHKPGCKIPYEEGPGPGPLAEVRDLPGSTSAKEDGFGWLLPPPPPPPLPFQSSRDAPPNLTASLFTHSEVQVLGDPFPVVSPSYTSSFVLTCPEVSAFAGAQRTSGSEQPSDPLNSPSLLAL
MEKK2 mut-MEK5 – signal of MEK5 binding to mutant human MEKK2 PB1 domain | bead flow cytometry, Alexa488-MEK5 binding to MEKK2 mutant | percent response, % at 10 µM | 0.35% of 290,000 active | AID 1530; in the data active = percent response above about 24%, passing the limit was not always enough
MEKK2wt confirm – raises or lowers MEK5 binding to wildtype human MEKK2, retest. shares compounds with MEKK3 PB1 HTS. bead flow cytometry, Alexa488-MEK5 binding to MEKK2 WT; actives lie on both sides. binding response (% of control), % at 10 µM. 2.4% of 5,900 active. AID 1892; in the data active = binding response below about 16% or above about 210%; inactive = in between
MEKK2mut confirm – signal of MEK5 binding to mutant human MEKK2, retest; shares compounds with MEKK3 PB1 HTS; 2% of 5,900 active; bead flow cytometry, Alexa488-MEK5 binding to MEKK2 mutant; percent response, % at 10 µM; AID 1893; in the data active = percent response mostly above about 71%, no sharp cut-off; inactive = mostly below about 38%;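 note: higher means compound restores mutant binding toward wildtype level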
MEKK3-MEK5 inh – confirmation of inhibitors of MEK5 binding to human MEKK3. shares compounds with MEKK3 PB1 HTS. bead flow cytometry, Alexa488-MEK5 binding to MEKK3; stronger effect = lower value. binding response (% of control), % at 10 µM. 1.8% of 5,900 active. AID 1894;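 active = binding response below 72% of control, or above a set upper limit, though filed actives all read lower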;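 note: 100% = DMSO only wells and 0% = binding blocked by excess unlabeled MEK5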
An asterisk follows results filed as active; ? = inconclusive; . = no result shown; ! = not active in a repeat; [ ] = dose if it differs, or a comment.

SMILES	FID counter	MEKK2wt PB1 HTS	MEKK3 PB1 HTS	dFosB act	MEKK2 mut-MEK5	MEKK2wt confirm	MEKK2mut confirm	MEKK3-MEK5 inh
C=CCNC(=S)NNc1nc2c(c(=O)[nH]1)C1(CCCC1)Cc1ccccc1-2	-15.9	108.0	142.0*	-2.4	0.0	102.0	-3.0	102.0
CCCCn1c(N)c(-c2nc3ccccc3s2)c2c([N+](=O)[O-])nn(C)c(=O)c21	1.2	100.0	82.0*[inhibitor]	-6.8	-3.0	112.0	5.0	97.0
C=CCOc1ccc(/C=C/C(=O)OCC(=O)NCCCc2ccccc2)cc1	.	.	.	0.0	.	.	.	.
COc1ccc(C(C(=O)Nc2ccc(C(C)C)cc2)N(Cc2ccco2)C(=O)CC2NC(=O)NC2=O)cc1 (stereo unspecified)	-31.8	95.0	103.0	-19.7	-2.0	.	.	.
O=C(NC1CC1)C1CCN(C2CCN(C(=O)/C=C/c3cccc(F)c3F)CC2)CC1	-1.0	96.0	106.0	-6.0	-6.0	.	.	.
COc1ccc(CCN2CCC(Nc3nc4ccccc4n3Cc3ccc(F)cc3)CC2)cc1	22.6	150.0*	67.0	0.9	38.0*	179.0	33.0	102.0
CCc1ccc(CN(C)C(=O)C2CCC(=O)N(CCCN3CCCC3=O)C2)cc1 (stereo unspecified)	-23.2	98.0	99.0	-3.0	3.0	.	.	.
CCOC(=O)Cc1nc2cc(Cl)ccc2o1	3.9	82.0	87.0	-5.7	-13.0	.	.	.
CC1CN(C(=O)CCS(=O)(=O)c2ccccc2)CC(C)O1 (stereo unspecified)	-12.3	90.0	94.0	-12.8	-14.0	.	.	.
CN1CCN(C(=O)/C(=C/c2cccs2)NC(=O)c2cccs2)CC1	3.5	101.0	72.0*[inhibitor]	0.1	0.0	107.0	3.0	103.0
CC(=O)Nc1ccc(S(=O)(=O)NCCNS(=O)(=O)c2ccc(NC(C)=O)cc2)cc1	4.8	105.0	104.0	2.4	4.0	.	.	.
CCCCCCCCCCOC(=O)Cn1c(COc2ccccc2)[n+](C)c2ccccc21	27.4	226.0*	113.0	34.7*	61.0*	230.0*	84.0*	114.0
O=C(CSc1nnc(COc2ccccc2)n1Cc1ccco1)c1ccc(F)cc1	-28.4	102.0	103.0	-8.2	2.0	.	.	.
CN1CCN(CCCN2c3ccccc3Sc3ccc(Cl)cc32)CC1	28.6	188.0*!	107.0	11.9	23.0	157.0	24.0	109.0
N#Cc1c2nc3ccccc3nc2n2cc(NC(=O)c3ccc(F)cc3)ccc12	-0.5	-1.0*[inhibitor]	56.0*[inhibitor]	-26.8	-5.0	94.0	8.0	88.0
Cc1cc(C(F)F)n2nc(C(=O)Nc3sc4c(c3C#N)CCC4)nc2n1	-0.6	95.0	95.0	-5.3	-4.0	.	.	.
COc1cccc(/C=N/NC(=O)Cn2ccnc2C)c1	-1.3	106.0	142.0*	0.4	0.0	87.0	-5.0	91.0
COc1ccc(NS(=O)(=O)c2cc([N+](=O)[O-])ccc2N/N=C\c2c(C)[nH]c3ccccc23)cc1	2.1	97.0	94.0	9.2	5.0	.	.	.
Cc1ccccc1CCN(C(=O)c1csnn1)C(C(=O)NC1CCCC1)c1ccco1 (stereo unspecified)	-31.8	100.0	103.0	-0.9	1.0	.	.	.
O=C(NCCN1CCCCCC1)c1ccc(N2CCCC2=O)cc1	1.6	145.0*	101.0	-1.0	9.0	127.0	20.0	103.0
CN1CCN(NC(=S)Nc2ccc(OC(F)F)cc2)CC1	-0.8	93.0	99.0	-3.1	-1.0	.	.	.
NC1=NC(=O)/C(=C/c2c(OS(=O)(=O)c3ccc(Cl)cc3)ccc3ccccc23)S1	-2.5	100.0	101.0	?	0.0	.	.	.
Cc1ccc(Cn2cc(S(=O)(=O)c3ccc(Cl)cc3)c(=O)c3cc(F)ccc32)cc1	-4.8	102.0	132.0*	-6.7	0.0	95.0	-8.0	102.0
Cc1nc(CCN2C(=O)c3ccccc3C2=O)n[nH]1	0.4	100.0	98.0	-0.7	1.0	.	.	.
CCCNC(=O)COC(=O)c1ccc(-c2ccccc2)cc1	-11.9	99.0	97.0	-2.2	-3.0	.	.	.
SMILES	FID counter	MEKK2wt PB1 HTS	MEKK3 PB1 HTS	dFosB act	MEKK2 mut-MEK5	MEKK2wt confirm	MEKK2mut confirm	MEKK3-MEK5 inh
CC(=O)CSc1cc(C)nc2c(-c3ccccc3)c(C)nn12	-6.2	122.0	129.0*	3.7	22.0	97.0	2.0	104.0
O=C(NCCCN1CCN(c2cccc(Cl)c2)CC1)c1ccc(N2CCCC2=O)cc1	-4.0	111.0	98.0	4.3	7.0	.	.	.
CCCn1c(CCNC(=O)c2ccco2)nc2ccccc21	-7.0	101.0	103.0	-4.0	7.0	.	.	.
CCCCCCCCCCOC(=O)Cn1c(COc2ccccc2C)[n+](C)c2ccccc21	26.9	293.0*	115.0	37.4*	141.0*	254.0*	150.0*	111.0
CC(C)NC(=O)CC1(C(=O)NCc2ccc(Cl)cc2)CCCC1	-8.0	101.0	98.0	8.3	1.0	.	.	.
COC(=O)c1c(C)oc(C)c1S(=O)(=O)N1CCCC1	-4.1	130.0	131.0*	5.2	27.0	103.0	-1.0	100.0
OCCN(Cc1ccccc1)C(=S)NC1CCCCC1	-2.4	96.0	102.0	2.1	-5.0	.	.	.
O=S(=O)(N/N=C\c1cn(-c2ccccc2)nc1-c1ccccc1)c1ccccc1	1.1	119.0	126.0*	-1.9	11.0	103.0	-1.0	108.0
COc1ccc(C(=O)Nc2ccccc2C(=O)NC(Cc2ccc(O)cc2)C(=O)NNC(=O)c2ccccc2)cc1 (stereo unspecified)	-43.5	94.0	99.0	3.1	-2.0	.	.	.
Fc1ccccc1-c1csc(=Nc2cccnc2)n1CCCn1ccnc1	-0.1	102.0	137.0*	-4.3	3.0	114.0	19.0	104.0
NC(N)=N/N=C/c1ccc(OCc2ccccc2Cl)cc1	28.5	208.0*	111.0	9.0	49.0*	209.0*	45.0	103.0
OC1(c2ccc3ccccc3c2)CCN(Cc2ccccc2)C1 (stereo unspecified)	8.8	130.0	112.0	-5.9	28.0*	110.0	6.0	103.0
CC/C(=C\c1oc2cc3ccccc3cc2[n+]1CC)Nc1ccccc1	-3.1	389.0*	135.0*	-6.6	464.0*	92.0	-88.0*[inhibitor]	81.0
COc1ccc(Cc2nnc(SC(C)C(=O)Nc3ccc(C(N)=O)cc3)o2)cc1 (stereo unspecified)	.	.	.	3.6	.	.	.	.
Cc1ccc(S(=O)(=O)c2cc(OC(=O)c3ccco3)ccc2OC(=O)c2ccco2)cc1	-11.3	101.0	128.0*	-6.8	-1.0	96.0	-8.0	104.0
N#C/C(=C(/O)COC(=O)c1ccc(C#N)cc1)c1nc2ccccc2s1	-8.3	-1.0*[inhibitor]	94.0	-7.6	0.0	96.0	1.0	98.0
COc1ccc(C2c3ccc4ccccc4c3Oc3ncn(CCN(C)C)c(=N)c32)cc1 (stereo unspecified)	21.8	157.0*	106.0	-10.2	29.0*	124.0	15.0	105.0
Nc1ccc2nc(-c3ccc(-c4nc5ccc(N)cc5[nH]4)cc3)[nH]c2c1	51.6*	65.0*[inhibitor]	53.0*[inhibitor]	.	-26.0	81.0	-17.0	71.0*
Cc1ccccc1OCc1n(CC(=O)OC2CC(C)CCC2C(C)C)c2ccccc2[n+]1C (stereo unspecified)	37.9*!	159.0*	104.0	-0.4	-3.0	175.0	39.0	109.0

High-throughput results from PubChem.
